63 compounds from PubChem BioAssay AID588397 (National Center for Advancing Translational Sciences (NCATS), 2011) can be followed below.

The whole screen tested about 1,300 compounds, of which about 1,000 (77%) were called active. Inconclusive results (about 7%) are left out. The call rests on the fitted dose curve; in most records, active means well fitted inhibition curve with a large enough effect; inconclusive means small, poorly fitted or top-dose-only effect; inactive means no such curve, though single readings can be large or run the other way. The set was probably picked from earlier hits. The list shows a part of the results.
On the % scale 0 is the no-effect control and ±100 the full control effect; potency means the concentration at half of the fitted maximal effect.

The assay in a line: qHTS of small molecules that selectively kill Giardia lamblia: Hit Validation.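 Further: viability measured as ATP content by luminescence so killing lowers signal; trophozoites exposed to compounds for 48 h anaerobically at 37 °C; nearly all actives have a fitted effect of over 65% in size.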 The conditions noted are these: Giardia lamblia trophozoite viability, dose-response; series mostly up to 38.3 µM; activity change, negative = killing: at the top concentration. The method, boiled down:
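Trophozoites 100 cells/well + cpd; 48 hrs, 37 deg C, anaerobic. ATPLite 1-Step added, 15-30 min RT, luminescence read (ATP-based viability).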
(qHTS replaces the single test concentration by a dilution series.)
For the compound `O=C(c1ccc([N+](=O)[O-])o1)N1CCc2ccccc21`, the Potency is 1300 nM (active).

As to `Cc1onc(-c2ccccc2)c1C(=O)N/N=C/c1ccc([N+](=O)[O-])c(O)c1`, the Potency is 3260 nM (active).

On to `CNc1nnc(-c2ccc(N(C)C)cc2)s1`, for which the Potency was 3260 nM (active).

As to `O=C(CNc1cccc([N+](=O)[O-])c1)N/N=C/c1ccc([N+](=O)[O-])o1`, the Potency is 516 nM (active).

Take `C/C(=N/NC(=O)C(O)(c1ccccc1)c1ccccc1)c1ccc([N+](=O)[O-])o1`: the Potency is 365 nM (active).

On to `O=C(c1ccc([N+](=O)[O-])o1)N1CCN(Cc2ccccc2)CC1`, for which the Potency is 6500 nM (active).

Take `NCCCn1c(C(=O)c2ccc(Cl)cc2)c2ccc(C(F)(F)F)cc2[n+]1[O-]`: the Potency was 410 nM (active).

Turning to `c1ccc(CNc2ncnc3ccccc23)cc1`, the “activity change, negative = killing” value is 8.27% (inactive).

On to `CCc1ccccc1NC(=O)CSc1ccsc1[N+](=O)[O-]`, for which the Potency is 2310 nM (active).

Take `NC(=O)C1CCN(c2ncccc2[N+](=O)[O-])CC1`: the Potency is 1160 nM (active).

As for `O=C(O)c1cccc(NC(=S)NC(NC(=O)c2ccccc2[N+](=O)[O-])C(Cl)(Cl)Cl)c1` (stereo not drawn), the “activity change, negative = killing” value is -9.8% (inactive).

As for `O=C(c1cc(Cl)ccc1Cl)N1CCN(Cc2ccccc2)CC1`, the “activity change, negative = killing” value was 13.9% (inactive).

In the case of `COc1ccc(Cn2cnc([N+](=O)[O-])c2)cc1[N+](=O)[O-]`, the Potency was 3260 nM (active).

Turning to `Cc1cc(C(=O)COc2cccnc2[N+](=O)[O-])c(C)n1Cc1cccs1`, the Potency was 1030 nM (active).

In the case of `O=C(O)C1CCCN1S(=O)(=O)c1ccc(Br)cc1` (stereo not drawn), the “activity change, negative = killing” value was 1.98% (inactive).

As for `O=C(CNc1ccc2ccccc2c1)N/N=C/c1ccc([N+](=O)[O-])o1`, the Potency is 1030 nM (active).

In the case of `O=c1c([N+](=O)[O-])cc(C(F)(F)F)cn1Cc1c(Cl)cccc1Cl`, the Potency is 1300 nM (active).

Take `CCCC12CN3CC(C)(CN(C1)C3c1ccc([N+](=O)[O-])o1)C2=O` (stereo not drawn): the Potency is 1830 nM (active).

`O=C(N/N=C/c1ccc([N+](=O)[O-])o1)C1CCCC1`: the Potency was 516 nM (active).

In the case of `O=C(O)c1cccc(CN2C(=O)S/C(=C/c3ccccc3[N+](=O)[O-])C2=O)c1`, the “activity change, negative = killing” value is -35.3% (inactive).

For `Cc1cc(C)cc(N=c2c([N+](=O)[O-])nn(-c3cccc(Cl)c3)n2O)c1`, the Potency is 3260 nM (active).

For `COc1ccc(Cc2nnc(NC(=O)Nc3ccccc3F)s2)cc1OC`, the “activity change, negative = killing” value is -18.3% (inactive).

Regarding `O=S1(=O)[C@H]2C[C@@H]3C=C[C@@]2(CN1Cc1cccc(F)c1)O3`, the “activity change, negative = killing” value is -10.8% (inactive).

For `COC(=O)c1sc(NC(=O)COc2cccnc2[N+](=O)[O-])c(C(=O)OC)c1C`, the Potency is 4100 nM (active).

As to `CC(Oc1ccccc1)C(=O)Nc1nnc(S(=O)(=O)N2CCCCC2)s1` (stereo not drawn), the Potency is 3650 nM (active).

Turning to `CCOC(=O)c1c(C)oc2c1C(=O)c1ccccc1C2=O`, the Potency was 5160 nM (active).

With `COc1ccc(C(=O)c2c3ccc(C(F)(F)F)cc3[n+]([O-])n2CCCN)cc1`, the Potency was 1300 nM (active).

Turning to `NCCCn1c(C(=O)c2cc(Cl)c(N)c(Cl)c2)c2ccc(C(F)(F)F)cc2[n+]1[O-]`, the Potency was 1450 nM (active).

`O=C(N/N=C/c1ccc([N+](=O)[O-])s1)c1ccccc1`: the Potency is 1630 nM (active).

Consider `Cc1nn(-c2nc3ccccc3[nH]2)c(=O)c2ccccc12`, for which the Potency is 230 nM (active).

With `COc1ccc(CNC(=O)CSc2ccsc2[N+](=O)[O-])cc1`, the Potency is 1630 nM (active).

Consider `O=C(NN(c1ccccc1)c1ccccc1)c1ccc([N+](=O)[O-])o1`, for which the Potency is 1830 nM (active).

As for `Cc1ccc(OCC(=O)N(C)CC(=O)Nc2ccc(Cl)c(C(F)(F)F)c2)c([N+](=O)[O-])n1`, the Potency was 5790 nM (active).

For `COc1ccc(OC)c(CCNC(=O)CSc2ccsc2[N+](=O)[O-])c1`, the Potency is 729 nM (active).

For the compound `O=[N+]([O-])c1cccc2nc3ccccc3c(NCCCn3ccnc3[N+](=O)[O-])c12`, the Potency was 1630 nM (active).

`COc1ccc(-c2nc(CSCC(=O)NC3CCCC3)c(C)o2)cc1OC`: the “activity change, negative = killing” value is -30.1% (inactive).

For `O=C(N/N=C/c1ccc([N+](=O)[O-])o1)c1cn(-c2ccccc2)nc1-c1ccccc1`, the Potency was 818 nM (active).

For `Cn1cccc1C1CCCN1CC(=O)Nc1ccc(F)c(F)c1F` (stereo not drawn), the “activity change, negative = killing” value is -3.96% (inactive).

For the compound `O=C1CCCN1CCCN=c1c([N+](=O)[O-])nn(-c2ccc(Cl)cc2)n1O`, the Potency was 3650 nM (active).

Turning to `Cc1cccc(NC(=O)c2ccc([N+](=O)[O-])o2)c1C`, the Potency is 1830 nM (active).

As for `O=C(CC12CC3CC(CC(C3)C1)C2)N/N=C/c1ccc([N+](=O)[O-])o1`, the Potency was 918 nM (active).

With `CC1CCN(S(=O)(=O)c2cn(C)c(=O)n(C)c2=O)CC1`, the “activity change, negative = killing” value is -33.1% (inactive).

As to `O=C(NCc1cccnc1)c1ccc([N+](=O)[O-])o1`, the Potency is 1160 nM (active).

Turning to `O=c1[nH]c(=O)c2cc([N+](=O)[O-])cc([N+](=O)[O-])c2[nH]1`, the Potency is 4100 nM (active).

For the compound `COc1cccc2c1C(CO)N1C(C#N)C3CC(C(=O)O)C(C1C2)N3C` (stereo not drawn), the Potency was 1160 nM (active).

For the compound `N#Cc1ccc(-c2c(-c3ccccc3)ncc3cc(F)ccc23)cc1`, the “activity change, negative = killing” value was -18.6% (inactive).

`CC1CCN(c2c([N+](=O)[O-])nn(-c3ccc4c(c3)OCCO4)[n+]2[O-])CC1`: the Potency is 1030 nM (active).

Regarding `Cn1nc(N)c2c(-c3ccccc3)c(C#N)c(N)nc21`, the Potency is 4600 nM (active).

Take `O=C(COc1cccnc1[N+](=O)[O-])Nc1ccc(Cl)cc1F`: the Potency was 1830 nM (active).

Take `O=[N+]([O-])C(/C=C(/Cl)[N+](=O)[O-])=C(N1CCCCC1)N1CCCCC1`: the Potency is 1160 nM (active).

For the compound `Cc1ccc(S(=O)(=O)CC(=O)Nc2ccc(F)c(F)c2F)cc1`, the “activity change, negative = killing” value was 1.71% (inactive).

As for `CCOc1ccc(-n2c(C)c(C(C)=O)c3cc(O)ccc32)cc1`, the “activity change, negative = killing” value is 5.94% (inactive).

As to `O=C1c2ccccc2C(=O)c2[nH]cnc21`, the Potency is 2590 nM (active).

Turning to `CCN(CC)CC(=O)c1c(C)n(C)c2ccc(OC)cc12`, the “activity change, negative = killing” value was 0.629% (inactive).

For `COc1ccccc1S(=O)(=O)Cc1ccc(C(=O)NCC(OC)OC)o1`, the “activity change, negative = killing” value was 11.7% (inactive).

For the compound `O=[N+]([O-])c1ncccc1Oc1nc(-c2cccnc2)nc2ccccc12`, the Potency was 2050 nM (active).

Consider `Cc1ccc(C(=O)c2c3ccc(C(F)(F)F)cc3[n+]([O-])n2CCCN)cc1`, for which the Potency was 1030 nM (active).

With `O=[N+]([O-])c1nn(-c2ccc3c(c2)OCCO3)n(O)c1=NC1CCN(Cc2ccccc2)CC1`, the Potency is 460 nM (active).

`O=C(NCC(c1ccc(F)cc1)N1CCOCC1)c1ccc([N+](=O)[O-])o1` (stereo not drawn): the Potency was 1300 nM (active).

On to `Cc1cc(C)cc(NC(=O)c2ccc([N+](=O)[O-])o2)c1`, for which the Potency is 1030 nM (active).

For `O=C1c2ccccc2C(=O)c2c1ccc1c(=O)n(C3CCCCC3)[nH]c21`, the Potency is 2310 nM (active).

For the compound `CC(Oc1ccccc1)C(=O)Nc1nnc(S(=O)(=O)N2CCCCCC2)s1` (stereo not drawn), the Potency is 5160 nM (active).

Regarding `CCOP(=O)(OCC)c1cccc(P(=O)(c2ccccc2)c2ccccc2)c1O`, the “activity change, negative = killing” value was 3.15% (inactive).
